Each structure is given as a SMILES string. The source made the active and inactive calls. Unless noted, no rule for the calls is given here.

For assay [1], the system named is Wnt5a (protein binding on small-molecule microarray). Briefly: small molecules binding Wnt5a protein – biophysical, small-molecule microarray, 635/667 nm fluorescence, primary screen (AID 1142).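 Also: fluorescence read at 667 nm with signal to noise per printed feature.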 The conditions noted are these: 635 nm fluorescence, higher = more signal.
Assay [2] in a line: ATP-based viability of Huh7 replicon cells – cell-based, CellTiter-Glo luminescence, basal, 48 h, cytotoxicity control for HCV replication inhibitor project, primary screen (AID 1143).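 Also: Huh7 hepatoma cells carrying a hepatitis C replication reporter with no stimulus; test concentration not given here.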 The following applies: higher = more signal, called active from +8 up or from −8 down.
A short description of assay [3]: Pseudomonas biofilm growth suppression – PAO1 strain, BacTiter-Glo luminescence, LB-PBS, primary screen (AID 1144). The following applies: P. aeruginosa PAO1 biofilm, 12 h, higher = more signal.
A short description of assay [4]: basal CRE-LacZ reporter activity in PC12 – cell-based, unstimulated, primary screen (AID 1145). The conditions noted are these: no forskolin, luminescence, 4.5 h, higher = more signal, called active from +8 up or from −8 down.
The nature of assay [5]: forskolin-driven CRE-LacZ activity in PC12 – cell-based, CRE-LacZ reporter, forskolin-stimulated, primary screen (AID 1146).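 Also: PC12 cells with 6xCRE LacZ reporter stimulated by forskolin 10 µM; beta-galactosidase reporter signal reflecting CREB driven transcription.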 The following applies: luminescence, 4.5 h, higher = more signal, called active from +8 up or from −8 down.
Assay [6] concerns the target Streptavidin (Streptomyces avidinii) (UniProt P22629). Nature of the assay: compounds binding control protein streptavidin – biophysical, small-molecule microarray, 635/667 nm fluorescence, artefact control for SMM compound annotation, primary screen (AID 1147).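 Also: signal reflects streptavidin binding to arrayed compounds as a control protein.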 The conditions noted are these: higher = more signal.
Assay [7] in a line: probe aInhba binding on compound microarray – biochemical, small-molecule microarray, 635/667 nm fluorescence, primary screen (AID 1148).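 Also: score merges 667nm spot fluorescence with signal-to-noise for antibody binding to printed compounds.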 The conditions noted are these: higher = more signal.
Assay [8] addresses Torsin-1A (Homo sapiens) (UniProt O14656). Nature of the assay: TOR1A wild-type binding on microarray – cell lysate, small-molecule microarray, lysate, 635/667 nm, primary screen (AID 1149). The conditions noted are these: COS7 hTOR1A-WT lysate, 635 nm fluorescence, higher = more signal.
Assay [9] shares this target. Briefly: torsin A mutant lysate binding on microarrays – cell lysate, small-molecule microarray, COS7 lysate, 635/667 nm fluorescence, primary screen (AID 1150).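 Also: score pools 667 nm emission and signal to noise measuring lysate protein binding.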 The conditions noted are these: COS7 hTOR1A mutant lysate, 635 nm fluorescence, higher = more signal.
Assay [10] relates to Sonic hedgehog protein (Shh). Nature of the assay: Sonic hedgehog microarray binding compounds – biochemical, small-molecule microarray, 635/667 nm fluorescence, primary screen (AID 1151).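 Also: Shh protein binding to compounds spotted on small-molecule microarray slides; score combines spot fluorescence intensity with signal-to-noise across triplicate slides.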 The conditions noted are these: 635 nm fluorescence, higher = more signal.
Assay [11] is described as follows: optical density shifts of acrAB sulA E. coli – strain DRC41, OD650, 48 h, E. coli filamentation inducer project, primary screen (AID 1152).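 Also: E. coli MC1000 strain DRC41 lacking acrAB efflux pump and sulA.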 The conditions noted are these: higher = more signal, called active from +8 up or from −8 down.
Assay [12] is described as follows: probe aLefty1 binding on compound microarray – biochemical, small-molecule microarray, 635/667 nm fluorescence, primary screen (AID 1153).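 Also: score merges spot fluorescence with signal-to-noise ratio from the scanned slide images.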 The conditions noted are these: higher = more signal.
A short description of assay [13]: plasmodial surface anion channel blockers, osmotic lysis – cell-based, P. falciparum Indochina, OD700, 1 h, primary screen (AID 1154). The following applies: P. falciparum Indochina infected RBC osmotic lysis, higher = more signal, called active from +8 up or from −8 down.
The nature of assay [14]: plasmodial surface anion channel blockers, osmotic lysis – cell-based, P. falciparum Indochina, OD700, 2 h, primary screen (AID 1155).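 Also: lysis reports solute entry through the parasite surface anion channel PSAC.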 The conditions noted are these: P. falciparum Indochina infected erythrocytes, higher = more signal, called active from +8 up or from −8 down.
Assay [15] can be described thus: changes in parasitized red cell lysis, either direction – P. falciparum Indochina, OD700, 3 h, PSAC antagonist project, primary screen (AID 1156). The following applies: P. falciparum-infected erythrocytes, osmotic lysis, higher = more signal, called active from +8 up or from −8 down.
Assay [16] is described as follows: plasmodial surface anion channel blockers, osmotic lysis – cell-based, P. falciparum Indochina, OD700, 18 h, primary screen (AID 1157). The following applies: P. falciparum Indochina infected erythrocytes, osmotic lysis OD700, 18 h; higher = more signal, called active from +8 up or from −8 down.
Assay [17] is described as follows: S6 kinase pathway phospho-S6 level changes – cell-based, A549, cytoblot, luminescence, serum-stimulated, primary screen (AID 1158).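 Also: serum-stimulated A549 lung adenocarcinoma cells; signal is phosphorylated S6 detected by cytoblot immunostaining with HRP secondary.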 The following applies: 5 h, higher = more signal.
Assay [18] addresses NADPH oxidase 2 (Homo sapiens) (UniProt P04839). Nature of the assay: compounds shifting NOX2 Amplex Red fluorescence – cell-based, HEK293-NOX2, PMA-stimulated, NOX inhibitor project, primary screen (AID 1159). Also: test concentration not given here. The conditions noted are these: 45 min, higher = more signal, called active from +8 up or from −8 down.
Assay [19] addresses NADPH oxidase 4 (Homo sapiens) (UniProt Q9NPH5). Nature of the assay: compounds shifting NOX4 Amplex Red fluorescence – cell-based, HEK293-NOX4, tetracycline-induced, NOX inhibitor project, primary screen (AID 1160). The following applies: HEK293-NOX4, Amplex Red H2O2 fluorescence, 45 min; higher = more signal, called active from +8 up or from −8 down.
Assay [20] concerns the target NADPH oxidase 5 (Homo sapiens) (UniProt Q96PH1). Nature of the assay: compounds shifting NOX5 Amplex Red fluorescence – cell-based, HEK293-NOX5, NOX inhibitor project, primary screen (AID 1161). The following applies: HEK293-NOX5, ionomycin, 45 min, higher = more signal.

Chain of Streptavidin (Streptomyces avidinii) (P22629 whole entry, looked up): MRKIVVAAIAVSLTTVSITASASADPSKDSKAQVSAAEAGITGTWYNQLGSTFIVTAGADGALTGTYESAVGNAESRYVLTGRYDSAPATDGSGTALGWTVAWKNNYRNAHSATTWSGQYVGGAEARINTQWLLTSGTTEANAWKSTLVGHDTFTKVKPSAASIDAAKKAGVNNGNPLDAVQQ
Chain of NADPH oxidase 5 (Homo sapiens) (Q96PH1 whole entry, looked up): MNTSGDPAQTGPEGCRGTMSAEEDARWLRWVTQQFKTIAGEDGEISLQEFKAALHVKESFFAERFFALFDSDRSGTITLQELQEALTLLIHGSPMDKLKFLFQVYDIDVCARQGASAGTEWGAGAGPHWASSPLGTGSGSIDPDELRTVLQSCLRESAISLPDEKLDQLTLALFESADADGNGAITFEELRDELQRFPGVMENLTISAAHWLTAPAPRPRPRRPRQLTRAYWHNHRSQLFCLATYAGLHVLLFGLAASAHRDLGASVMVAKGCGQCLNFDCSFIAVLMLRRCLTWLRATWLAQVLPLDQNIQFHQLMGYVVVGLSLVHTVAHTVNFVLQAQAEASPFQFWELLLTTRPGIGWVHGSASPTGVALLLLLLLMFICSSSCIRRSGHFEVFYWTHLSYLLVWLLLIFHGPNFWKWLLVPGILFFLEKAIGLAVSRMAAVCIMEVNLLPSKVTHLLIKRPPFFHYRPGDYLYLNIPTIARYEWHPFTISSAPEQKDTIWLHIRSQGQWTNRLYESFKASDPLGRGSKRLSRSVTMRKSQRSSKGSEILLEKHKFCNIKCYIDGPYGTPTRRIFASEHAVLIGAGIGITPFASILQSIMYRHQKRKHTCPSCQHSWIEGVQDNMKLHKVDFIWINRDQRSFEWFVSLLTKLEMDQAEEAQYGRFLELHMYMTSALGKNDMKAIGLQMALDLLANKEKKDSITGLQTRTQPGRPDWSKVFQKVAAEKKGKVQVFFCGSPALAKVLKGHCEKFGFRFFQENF
Chain of Torsin-1A (Homo sapiens) (O14656 whole entry, looked up): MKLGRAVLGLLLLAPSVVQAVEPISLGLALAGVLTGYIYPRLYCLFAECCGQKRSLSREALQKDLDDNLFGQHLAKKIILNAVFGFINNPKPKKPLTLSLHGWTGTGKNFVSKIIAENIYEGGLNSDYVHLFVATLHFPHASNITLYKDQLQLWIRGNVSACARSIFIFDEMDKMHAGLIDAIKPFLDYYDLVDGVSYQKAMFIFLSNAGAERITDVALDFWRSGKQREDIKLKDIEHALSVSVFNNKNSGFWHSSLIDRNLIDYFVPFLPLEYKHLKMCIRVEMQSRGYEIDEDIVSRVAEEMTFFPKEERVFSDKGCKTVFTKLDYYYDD
Chain of NADPH oxidase 4 (Homo sapiens) (Q9NPH5 whole entry, looked up): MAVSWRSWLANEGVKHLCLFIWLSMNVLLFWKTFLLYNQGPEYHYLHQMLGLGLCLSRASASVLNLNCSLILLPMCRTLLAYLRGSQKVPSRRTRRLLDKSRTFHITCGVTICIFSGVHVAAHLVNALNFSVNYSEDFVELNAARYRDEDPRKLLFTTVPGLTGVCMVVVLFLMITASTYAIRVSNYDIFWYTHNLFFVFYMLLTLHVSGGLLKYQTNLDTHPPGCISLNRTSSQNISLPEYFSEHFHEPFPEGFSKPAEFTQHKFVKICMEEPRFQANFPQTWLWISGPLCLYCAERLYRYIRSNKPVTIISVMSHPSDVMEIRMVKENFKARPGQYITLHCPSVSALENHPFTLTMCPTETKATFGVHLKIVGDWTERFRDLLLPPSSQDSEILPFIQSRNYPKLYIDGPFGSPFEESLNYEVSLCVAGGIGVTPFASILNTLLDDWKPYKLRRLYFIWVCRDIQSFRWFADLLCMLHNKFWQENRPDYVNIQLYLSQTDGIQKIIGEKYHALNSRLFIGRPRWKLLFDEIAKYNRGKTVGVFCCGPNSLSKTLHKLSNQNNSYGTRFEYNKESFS
Chain of NADPH oxidase 2 (Homo sapiens) (P04839 whole entry, looked up): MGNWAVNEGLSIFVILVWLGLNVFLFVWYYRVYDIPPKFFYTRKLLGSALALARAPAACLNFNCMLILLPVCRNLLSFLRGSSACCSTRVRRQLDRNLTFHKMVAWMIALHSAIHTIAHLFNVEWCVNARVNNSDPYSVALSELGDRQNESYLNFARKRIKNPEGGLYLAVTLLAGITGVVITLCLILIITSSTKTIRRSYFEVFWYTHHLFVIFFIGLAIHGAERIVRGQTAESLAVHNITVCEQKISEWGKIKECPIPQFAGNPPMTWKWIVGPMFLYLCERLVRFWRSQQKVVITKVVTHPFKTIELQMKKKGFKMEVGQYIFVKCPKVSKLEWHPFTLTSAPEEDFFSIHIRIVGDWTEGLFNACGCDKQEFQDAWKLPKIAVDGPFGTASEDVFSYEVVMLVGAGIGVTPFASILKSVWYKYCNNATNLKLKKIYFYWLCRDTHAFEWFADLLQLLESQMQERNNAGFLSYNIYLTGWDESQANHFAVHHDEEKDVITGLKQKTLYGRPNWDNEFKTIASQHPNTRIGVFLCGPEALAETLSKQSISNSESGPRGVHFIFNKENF

In the case of `COCCOC(=O)N1C(=O)[C@@]2(c3cc(C#CCCO)ccc31)[C@H](c1ccc(O)cc1)N1[C@H](c3ccccc3)[C@H](c3ccccc3)OC(=O)[C@H]1[C@@H]2C(=O)N1CCc2cc(OC)c(OC)cc2C1`, the composite z-score in assay [1] amounted to 0.565; in assay [6] it was 0.354; in assay [7], 0.628; with Torsin-1A (Homo sapiens) [8] it was 1.07; with Torsin-1A (Homo sapiens) [9] it was 0.761; in assay [10], 1.32. Also, the composite z-score in assay [12] came to 0.469. Further, the z-score in assay [2] is 0.0501 (inactive); in assay [3] it was -0.883 (inactive); in assay [4] it was -0.0647 (inactive); in assay [5] it was -1.05 (inactive); in assay [11] it was -0.0188 (inactive); in assay [13], 1.22 (inactive). Further, the z-score was 0.141 (inactive) in assay [14]; 0.203 (inactive) in assay [15]; 0.286 (inactive) in [16]; 0.212 in assay [17]; 0.611 (inactive) in assay [18]; 0.522 (inactive) in [19]. In [20], the z-score was found to be 1.02.

For the molecule `CC1(C)OC[C@@]23C=C(Br)[C@@H](C[C@H]12)[C@@]1(CO1)C3=O`, the composite z-score in assay [1] is 0.0405; in [6], -0.0131; in [7], -0.0331; with Torsin-1A (Homo sapiens) [8], 0.667; in the assay with Torsin-1A (Homo sapiens) [9] it was 0.483; in assay [10], 0.474. Moreover, the composite z-score in [12] was found to be 0.0557. In addition, the z-score in assay [2] is 0.661 (inactive); in [3], 0.844 (inactive); in assay [4], 0.494 (inactive); in [5], 0.925 (inactive); in assay [11] it was -0.68 (inactive); in assay [13] it was -0.396 (inactive). In addition, the z-score in assay [14] was 0.355 (inactive); in [15] it was 0.0349 (inactive); in assay [16], -0.0371 (inactive); in [17], -0.552; in assay [18], 0.173 (inactive); in assay [19], 0.63 (inactive). For the same molecule, the z-score in [20] was -0.278.

On to `C=CCC(OC(C)=O)[C@@H]1[C@@H](N(Cc2cc3ccccc3o2)C(=O)c2ccc(-c3ccccc3)cc2)c2cc(OCCCO)ccc2N1C(=O)c1ccc2ccccc2n1` (stereo not given in full), for which the composite z-score was -0.202 in assay [1]; 0.378 in assay [6]; 0.0228 in [7]; 0.179 in the assay with Torsin-1A (Homo sapiens) [8]; 0.165 in the assay with Torsin-1A (Homo sapiens) [9]; 0.135 in [10]. The composite z-score in assay [12] is -0.0534. For the same molecule, the z-score was 0.214 (inactive) in assay [2]; -0.115 (inactive) in assay [3]; 2.46 (inactive) in assay [4]; -0.531 (inactive) in [5]; 0.803 (inactive) in assay [11]; 1.01 (inactive) in assay [13]. Further, the z-score in assay [14] is 0.698 (inactive); in assay [15], -0.44 (inactive); in [16], 0.655 (inactive); in [17], -0.113; in [18] it was 1.88 (inactive); in [19], -0.895 (inactive). Moreover, in [20], the z-score was found to be 1.66.

With `O=C1NC(=O)C2C1C=CC(C(O)c1ccc(F)cc1)N2Nc1ccccn1` (stereo not given), the composite z-score in [1] was -0.138; in assay [6], -0.0345; in [7], -0.0645; with Torsin-1A (Homo sapiens) [8], 0.286; with Torsin-1A (Homo sapiens) [9], 0.0123; in assay [10], 0.123. The molecule also displayed a composite z-score in assay [12] of 0.0378. Besides, the z-score in assay [2] is 0.74 (inactive); in [3], -1.36 (inactive); in assay [4], -0.136 (inactive); in [5], 0.0662 (inactive); in [11] it was -1.99 (inactive); in assay [13] it was 1.02 (inactive). Also, the z-score in assay [14] was 1.23 (inactive); in assay [15], -0.02 (inactive); in assay [16], 0.753 (inactive); in [17], -0.727; in [18], -1.01 (inactive); in assay [19], -2.92 (inactive). For the same molecule, in [20], the z-score was -2.12.

For `COCCOC(=O)N1C(=O)[C@@]2(c3cc(C#CCNC(N)=O)ccc31)[C@H](C(=O)NC[C@H](O)c1ccccc1)[C@H]1C(=O)O[C@H](c3ccccc3)[C@H](c3ccccc3)N1[C@@H]2c1ccc(OCCO)cc1`, the composite z-score is 0.0906 in assay [1]; 0.516 in [6]; -0.192 in [7]; 0.131 with Torsin-1A (Homo sapiens) [8]; 0.219 in the assay with Torsin-1A (Homo sapiens) [9]; 0.783 in assay [10]. The molecule also displayed a composite z-score in assay [12] of 0.278. The z-score is -0.8 (inactive) in assay [2]; -0.297 (inactive) in assay [3]; -0.606 (inactive) in assay [4]; -0.965 (inactive) in assay [5]; -0.242 (inactive) in [11]; 2.83 (inactive) in assay [13]. Also, the z-score in assay [14] is 0.757 (inactive); in assay [15] it was 0.742 (inactive); in assay [16], 0.581 (inactive); in [17], 0.457; in assay [18], 2.5 (inactive); in assay [19], 1.01 (inactive). For the same molecule, the z-score in assay [20] was -0.677.

Take `COCCCNC(=O)[C@@]1(Sc2ccc(C)cc2)CC(=O)N(C2CCCCC2)[C@@H]1c1ccc(CO)cc1I`: the composite z-score in assay [1] worked out at 0.0699; in [6] it was 0.404; in [7] it was 0.541; with Torsin-1A (Homo sapiens) [8] it was 0.0619; with Torsin-1A (Homo sapiens) [9] it was 0.401; in [10], 0.993. The molecule further came in with a composite z-score in assay [12] of -0.649. In addition, the z-score in [2] is -1.41 (inactive); in [3] it was 0.134 (inactive); in assay [4], -0.258 (inactive); in assay [5], 1.17 (inactive); in [11], -0.251 (inactive); in assay [13], 4.53 (inactive). The z-score in assay [14] was 0.678 (inactive); in assay [15], 0.0232 (inactive); in [16] it was 0.5 (inactive); in assay [17] it was -0.0285; in assay [18] it was 0.625 (inactive); in [19] it was -0.102 (inactive). In assay [20], the z-score was 1.43.

On to `C=CC[C@]1(C(=O)NCCCOC)N=C(c2ccc(OCCCO)cc2)O[C@H]1c1ccccc1`, for which the composite z-score in assay [1] is 0.274; in assay [6], -0.0374; in assay [7] it was -0.0986; with Torsin-1A (Homo sapiens) [8] it was 0.872; with Torsin-1A (Homo sapiens) [9] it was 1.37; in [10] it was -1.62. The same molecule returned a composite z-score in assay [12] of -0.0172. The z-score was -2.26 (inactive) in assay [2]; -0.747 (inactive) in assay [3]; 0.857 (inactive) in assay [4]; 0.15 (inactive) in assay [5]; 0.898 (inactive) in assay [11]; 12.3 (active) in [13]. For the same molecule, the z-score was 0.912 (inactive) in assay [14]; 0.932 (inactive) in assay [15]; 0.643 (inactive) in assay [16]; 0.727 in assay [17]; -2.35 (inactive) in assay [18]; -0.164 (inactive) in assay [19]. In addition, in assay [20], the z-score is -0.87.

For the molecule `COc1ccc([Si](C)(C)[C@H]2[C@H](CCO)O[C@@]3(C(=O)N(Cc4ccc(N5CCOC5=O)cc4)c4ccccc43)[C@@H]2C)cc1`, the composite z-score is -0.159 in assay [1]; 0.346 in [6]; -0.0791 in [7]; 0.216 in the assay with Torsin-1A (Homo sapiens) [8]; 0.0362 with Torsin-1A (Homo sapiens) [9]; 0.397 in [10]. Besides, in assay [12], the composite z-score amounted to 0.203. The z-score in assay [2] was -3.29 (inactive); in assay [3], -0.232 (inactive); in [4], 2.2 (inactive); in [5], -2.06 (inactive); in [11] it was 0.257 (inactive); in [13] it was 34.9 (active). Also, the z-score in [14] was 32.8 (active); in assay [15], 1.63 (inactive); in assay [16] it was 6.38 (inactive); in assay [17] it was 0.419; in assay [18] it was -0.372 (inactive); in assay [19], 1.75 (inactive). Also, the z-score in [20] stood at 0.908.

The values are drawn from PubChem BioAssay.
